Assay outcomes (PubChem)
Most compounds without a hit are left out; they make up all but 11% or so of the library.
Gal4-VP16 FLuc: counter-screen for ROR gamma inhibitors: Gal4-VP16 reporter. AID 2546. 310,000 compounds, 3.5% hits. Drosophila S2 Gal4-VP16 UAS-luciferase, luminescence, 20 h. Potency, µM (top dose mostly 53.6 µM), inactives show at the top dose activity, negative = inhibition, hits mostly inhibitors;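 note: Gal4-VP16 expression switched on by copper sulfate through the metallothionein promoter; potency is the fitted concentration of half-maximal effect; % is set by controls: 0 for no effect and ±100 for the full control effect; nearly all actives have a fitted effect of over 50% in size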
RORgamma inh: ROR gamma (mouse) transcription inhibition; AID 2551; 310,000 compounds, 5.4% hits; P51450; Drosophila S2 Gal4-RORgamma UAS-luciferase reporter, 20 h; Potency, µM (series often up to 53.6 µM), without a hit: at the highest dose activity change, negative = inhibition, most hits filed as inhibitors; note: potency is the fitted concentration of half-maximal effect; % is set by controls: 0 for no effect and ±100 for the full control effect; nearly all actives have a fitted effect of over 60% in size
Target sequence (P51450 whole entry, looked up, the tested form may be a part): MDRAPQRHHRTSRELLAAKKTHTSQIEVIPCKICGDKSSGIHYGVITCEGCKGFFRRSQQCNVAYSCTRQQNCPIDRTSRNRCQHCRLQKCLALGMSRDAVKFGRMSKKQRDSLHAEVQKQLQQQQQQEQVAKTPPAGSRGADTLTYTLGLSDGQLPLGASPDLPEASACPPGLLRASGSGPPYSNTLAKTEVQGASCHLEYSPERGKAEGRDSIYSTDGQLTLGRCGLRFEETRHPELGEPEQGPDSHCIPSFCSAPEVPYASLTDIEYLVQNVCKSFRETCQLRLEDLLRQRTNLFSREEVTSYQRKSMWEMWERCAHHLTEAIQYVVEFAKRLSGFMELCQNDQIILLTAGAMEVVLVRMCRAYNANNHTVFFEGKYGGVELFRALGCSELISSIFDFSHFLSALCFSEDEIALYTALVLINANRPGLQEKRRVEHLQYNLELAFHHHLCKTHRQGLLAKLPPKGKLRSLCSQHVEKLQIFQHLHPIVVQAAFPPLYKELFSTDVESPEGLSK
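Compounds are pin-transferred onto Drosophila Schneider cells expressing a copper-inducible Gal4–ROR gamma transactivation domain fusion. After 1 hr, copper sulfate is added to 700 uM final; luciferase is read 20 hr later.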
IL1B secr inh: blocks inflammasome-driven IL-1 beta release | THP-1 LPS/ATP IL-1B secretion, AlphaLISA, 16 h; stronger effect = lower value | activity change, % at 57.5 µM | 360,000 compounds, 4.7% hits | AID 743279; in the data active = activity change below about -50%; inconclusive = mostly about -30% to -49%; note: % is set by controls: 0 for no effect and ±100 for the full control effect
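Secreted IL-1B measured by AlphaLISA bead assay after 16 h compound exposure of THP-1 cells; compounds (final up to 57.5 uM) added 1 h before LPS (250 ng/mL) and ATP (1.25 mM) stimulation; lower signal means less secretion.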
MCF10A rerep: induces DNA re-replication in MCF 10a normal breast cells; MCF 10A DNA re-replication, Hoechst nuclear intensity, 48 h; Potency, µM (highest dose often 46.1 µM), inactives show top-dose activity, positive = re-replication, most hits filed as activators; 350,000 compounds, 2.9% hits; note: potency is the fitted concentration of half-maximal effect; % of control where 0% means no effect; nearly all actives have a fitted effect of over 50% in size
SW480 rereplic: DNA re-replication induction in SW480 cells; AID 624297; SW480 DNA re-replication, Hoechst DNA content imaging, 48 h; 340,000 compounds, 1.8% hits; Potency, µM (titrated, usually from 46.1 µM), without a hit: at the highest dose re-replication activation, hits mostly activators; note: potency is the fitted concentration of half-maximal effect; % of control where 0% means no effect; nearly all actives have a fitted effect of over 55% in size
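First, 250 cells per well were seeded. Next, compound or vehicle (23 nL) was pinned in, plates sat 48 hr at 37 C. Finally Hoechst was added for 40 min before fluorescence scanning.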
Numbers without * were called inactive; ? = inconclusive; . = not tested or not shown; [ ] = remark or other dose. Unless noted, calls come from the whole dose curve; as a rule, active = well fitted curve in the direction sought with a large enough effect; inconclusive = small, poorly fitted or top-dose-only effect, or another doubt; inactive = no such curve, though single readings can be large; an effect the other way counts as inactive or inconclusive.

SMILES	Gal4-VP16 FLuc	RORgamma inh	IL1B secr inh	MCF10A rerep	SW480 rereplic
COc1ccc(-c2nc(CSCC(=O)NCc3ccc4c(c3)OCO4)c(C)o2)cc1OC	3%	45%	-20	5%	2%
CNC(=S)N/N=C/c1cc(Br)cc(Br)c1O	3.2µM*	3.2µM*	0	7.3µM*	.
COc1cccc(-c2nc(-c3ccccc3)no2)c1	?	-41%	8	-2%	3%
c1ccc(Nc2nc(NCC3CCCO3)c3ccccc3n2)cc1 (stereo not given)	?	-19%	-101*	?	?
CCCc1ccc(-c2cc(NC(=O)CSc3n[nH]c(N)n3)n(-c3ccccc3)n2)cc1	4%	18%	-5	21µM*	?
Cc1ccc(C(=O)NCCNc2nc3cc(C)c(C)cc3cc2C)cc1	-6%	11%	-5	8.2µM*	8.2µM*
C=CCNc1nc(Nc2ccc([N+](=O)[O-])cc2)nc(N2CCCC2)n1	-4%	0.89µM*	-63*	3%	4%
CCOc1ccc(OCC)c(NC(=O)CCCN2C(=S)NC(C)(C)CC2C)c1 (stereo not given)	6.3µM*	6.3µM*	-10	12%	0%
COc1cnn(-c2cccc(Cl)c2)c(=O)c1Cl	.	.	-5	12%	2%
CC1(C)CC2(C)OC2C2(C1)N=NC(=Nc1ccccc1)O2 (stereo not given)	.	.	-99*	.	.
Cc1cccn2c(=O)c3cc(C(=O)NC(C)c4ccccc4)c(=N)n(CCCn4ccnc4)c3nc12 (stereo not given)	-9%	1%	-83*	21µM*	16µM*
O=C(Nc1nc(-c2ccc(Cl)s2)cs1)c1ccccc1	?	-20%	-5	?	-2%[9.22 µM]
COc1ccc(O)c(-c2cc(-c3ccc(F)cc3)n[nH]2)c1	?	13µM*	-51*	?	2%
CSCCC(NC(=O)c1ccc(Cl)cc1Cl)C(=O)NCc1ccncc1 (stereo not given)	.	.	-13	-5%	-414%
CCOC(=O)c1ccccc1NC(=O)COC(=O)CCNS(=O)(=O)c1ccccc1	-4%	-1%	20	-2%	-3%
O=C1CC(/C=C/c2ccc(Cl)cc2)=Nc2ccccc2N1	29%	?	-94*	?	?
CCCn1c(-c2ccc(F)cc2)nc2c(NCC3CCN(C)CC3)nc(C)nc21	-6%	-20%	.	.	.
COc1ccc(Cc2c(-c3ccc(OC)c(OC)c3)nc3cc(C)c(Br)c(C)n23)c(C)c1	.	.	7	.	.
CCOC(=O)C1CCN(C(=O)C2CCN(S(=O)(=O)c3cc(Cl)ccc3OCC)CC2)CC1	.	.	4	3%	-2%
S=c1[nH]nc(Nc2ccccc2Cl)s1	0%	7.9µM*	-1	-3%	-5%
COC(=O)c1c(NC(=O)CN2CCCc3ccccc32)sc(C)c1C	?	?	-4	15µM*	?
O=C(NC(=S)N1CCc2ccccc21)c1ccc(Br)o1	0.32µM*	0.25µM*	0	-10%	5%
Cn1c(=O)c2nc3ccccc3nc2n(C)c1=O	-5%	11%	31	0.73µM*	-55%
COc1cc(/C=C(\C#N)C(N)=O)cc(CSc2nc3ccccc3s2)c1O	14µM*	5.6µM*	.	.	.
CN1C2CCC1CC(NS(=O)(=O)c1cccc(C(F)(F)F)c1)C2 (stereo not given)	-1%	0%	-76*	1%	-12%
SMILES	Gal4-VP16 FLuc	RORgamma inh	IL1B secr inh	MCF10A rerep	SW480 rereplic
CC(NC(=S)Nc1c(Cl)cccc1OC(F)F)C(C)(C)C (stereo not given)	11µM*	13µM*	4	-8%	0%
CCc1cccc2c(-c3ccccc3)c3c(nc12)OCC3	5%	4%	.	.	.
COc1cccc(/C=C/C(=O)OCC(=O)NCC2CCCCC2)c1OC	.	.	9	0%	-21%
CN1CCC[C@@H](CC2c3ccccc3Sc3ccccc32)C1	-12%[17 µM]	-5%[2.98 µM]	.	-1%[20.6 µM]	?
NC(=O)c1nsc(C(=O)N(c2cccc(F)c2)C(C(=O)NCC2CCCO2)c2c[nH]c3ccccc23)c1N (stereo not given)	0%	8%	-68*	?	?
Cc1ccc(NCCC(=O)c2cccs2)cc1	4%	-45%	-7	?	0%
OC1C=C2CCN3Cc4cc5c(cc4C(C1O)C23)OCO5 (stereo not given)	11µM*	?	.	.	.
CCOc1ccc(C(=O)Nc2ccc(NC(=O)c3ccco3)c(Cl)c2)cc1Br	-10%	-28%	-11	5.8µM*	-14%
Cc1cc(C)c(COc2ccc(/C=N/n3c(C)n[nH]c3=S)cc2)c(C)c1	7.1µM*	2.8µM*	?	13µM*	-80%
COc1cccc(CN2CCN(Cc3cc4ccccc4[nH]3)CC2CCO)c1 (stereo not given)	-7%	21%	-11	?	-2%
CC(Nn1cnnc1)c1cc(Cl)ccc1O (stereo not given)	2%	-1%	-9	-3%	?
COc1ccc(C/C(C)=N/NS(=O)(=O)c2ccc(Br)cc2)cc1	?	10µM*	11	2%	1%
Cc1occc1C(=O)N/N=C/C1=C(N2CCOCC2)C(=C\c2ccc(Cl)cc2)/CC1	?	-114%	3	18µM*	?
O=C(Nc1ccccc1)NC1CCCCC1	17%	23%	-12	-11%	0%
O=C1ON=C(c2ccccc2)/C1=C/c1ccco1	0%	8%	19	?	19%
CCCCCCCCCCCCCC/C(C(=O)O)=C(\C)C(=O)O	-10%	35%	.	.	.
Cc1cccn2c(/C=N/OCc3cccc(F)c3)c(-c3ccc(Cl)cc3)nc12	-6%	2.2µM*	10	?	-1%
Clc1ccc(Oc2ncnc3oc(-c4ccccc4)cc23)cc1	-9%	0%	6	5.8µM*	0%
Cc1nc2cc(NC(=O)C3COc4ccccc4O3)ccc2s1 (stereo not given)	12%	25%	1	-2%	-21%[1.84 µM]
Cc1ccc(F)c(S(=O)(=O)NC(=O)C2(C)CCN2C(=O)c2ccc(C(F)(F)F)nc2C)c1 (stereo not given)	.	.	23	.	.
COc1ccc(NS(=O)(=O)NC(=O)c2c(C)n(C)c3ccccc23)cc1	1%	11%	33	4%	?
O=C(N/N=C/c1ccco1)c1cc(-c2ccncc2)nc2ccccc12	.	.	34	?	16µM*
CCCC(CC)Sc1nc2c([nH]1)c(=S)n(C)c(=O)n2C (stereo not given)	.	.	35	?	?
